Screens deposited in PubChem by several laboratories.
Hits are enriched below; roughly 2.8% of the tested compounds scored in any of these assays.
ERa SRC1 inh = ER-alpha (human) coactivator binding inhibition; P03372; TR-FRET ER-alpha LBD / SRC-1 peptide, estradiol-bound; AID 629; 86,000 compounds, 1.7% hits; inhibition, % at 25.6 µM; in the data active = inhibition above about 50%;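 also: 0% = receptor plus peptide control and 100% = peptide only without receptor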
Target sequence (P03372 whole entry, looked up, the tested form may be a part): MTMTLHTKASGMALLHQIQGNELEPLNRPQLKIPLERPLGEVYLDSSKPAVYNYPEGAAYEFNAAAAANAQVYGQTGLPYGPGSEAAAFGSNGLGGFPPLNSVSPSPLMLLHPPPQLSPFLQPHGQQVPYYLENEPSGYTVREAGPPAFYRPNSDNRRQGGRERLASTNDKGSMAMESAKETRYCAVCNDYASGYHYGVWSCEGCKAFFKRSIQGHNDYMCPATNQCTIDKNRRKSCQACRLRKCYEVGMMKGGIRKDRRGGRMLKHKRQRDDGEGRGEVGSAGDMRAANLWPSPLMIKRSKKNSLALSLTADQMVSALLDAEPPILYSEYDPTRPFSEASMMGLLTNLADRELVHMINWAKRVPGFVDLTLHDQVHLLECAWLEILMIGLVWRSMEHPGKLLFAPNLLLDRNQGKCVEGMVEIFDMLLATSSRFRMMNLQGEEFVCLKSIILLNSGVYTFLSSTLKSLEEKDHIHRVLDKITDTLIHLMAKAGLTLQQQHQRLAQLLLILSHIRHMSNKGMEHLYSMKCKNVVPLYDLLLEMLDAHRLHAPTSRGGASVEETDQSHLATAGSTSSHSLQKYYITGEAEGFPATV
MRP-1 activ = MRP-1 activation; H69AR cells + doxorubicin, viability rescue, CellTiter-Glo; viability increase, % at 10 µM; 140,000 compounds, 0.61% hits;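 active = viability gain under doxorubicin at or above a set limit, the compound median plus 3 SD, cut at about 4.7% in these data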;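 also: MRP-1 overexpressing cells given doxorubicin 25 µM after compound pretreatment; 18-22 h compound pretreatment then 72 h with doxorubicin before readout; 0% = doxorubicin-only wells and 100% = vehicle-treated cells without doxorubicin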
MRP resist rev = reverses drug resistance mediated by MRP. H69AR cells + 2 uM doxorubicin, CellTiter-Glo, 72 h. differential viability (reversal), % at 10 µM. 85,000 compounds, 0.04% hits;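 active = viability drop by adding the cancer drug above about 55%, with treated viability meeting a 40% cutoff, limit read from the data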;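 also: viability without doxorubicin minus viability with 2 µM doxorubicin for each compound; larger differential means the compound sensitizes cells more to doxorubicin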
ERa coact pot = enhances coactivator binding to human estrogen receptor alpha. P03372. TR-FRET ERalpha-LBD/SRC-Cy5 coactivator binding, 2 h; 100 = basal binding, no effect. coactivator binding (% of control), % at 25.6 µM. 86,000 compounds, 1.3% hits. AID 639; in the data active = activity above about 200%;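 also: binding measured in presence of low estradiol as agonist stimulus; 0% = peptide alone without receptor and 100% = receptor with peptide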
Smad3 inh = Smad3 (human) transcription factor binding inhibition. 88,000 compounds, 0.29% hits. P84022. inhibition, % at 25 µM. TR-FRET Smad3/Dy647-FoxH1 peptide binding, europium anti-His;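 active = compounds that reduce the energy-transfer binding signal between the protein and its labelled peptide by more than half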;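 also: 0% = Smad3 plus labelled peptide maximal FRET and 100% = peptide-only background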
ERb coact inh = blocks coactivator binding to human estrogen receptor beta. inhibition, % at 25.6 µM. TR-FRET ER-beta LBD / SRC1-Cy5 peptide binding; receptor agonist-loaded with 1 µM estradiol. 86,000 compounds, 1.3% hits. Q92731;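 active = compounds whose percent inhibition of the receptor-coactivator binding signal exceeds about 50% in the single-dose screen, limit read from the data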;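 also: 0% = receptor plus peptide wells without compound and 100% = peptide-only wells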
Starred values were filed as active, the others as inactive; [ ] = another dose, or the depositor's remark.

O=C(c1ccccc1)[C@H](Nc1ccc2ccccc2c1)c1ccccc1 was read as Smad3 inh -1.
Cc1oc(-c2ccc(F)cc2)cc1-c1nn2c(-c3ccco3)nnc2s1 was read as ERa SRC1 inh 82*[fluorescence artefact?], MRP resist rev -5, ERa coact pot 83, Smad3 inh -3 and ERb coact inh 51*[fluorescence artefact?].
For CCOC(=O)N1CCN(C(=O)CSc2nnc(COc3ccc(Cl)cc3)o2)CC1 the results were ERa SRC1 inh 3, MRP-1 activ 5.8*, MRP resist rev 2, ERa coact pot 119, Smad3 inh 6 and ERb coact inh -7.
O=C1COc2ccc(C(=O)c3ccccc3C(=O)O)cc2N1 was read as MRP-1 activ 1.
CCOc1ccc2nc(SCC(=O)NC(=O)NCc3ccco3)sc2c1 was read as ERa SRC1 inh 12, MRP-1 activ -4, MRP resist rev 11, ERa coact pot 97, Smad3 inh -9 and ERb coact inh 3.
For Cc1ccc(S(=O)(=O)N2CCC(C(=O)N[C@H](C(=O)NCc3ccco3)C(C)C)CC2)cc1 the results were ERa SRC1 inh 57*[fluorescence artefact?], MRP-1 activ -1, MRP resist rev 28, ERa coact pot 98, Smad3 inh 0 and ERb coact inh 50*[fluorescence artefact?].
For C/C(N[O-])=C(\C)[N+]([O-])=[Co].CC(=N\[O-])/C(C)=N/[O-].O[C@@H]1[CH-]CCCC1.c1ccncc1 the results were Smad3 inh 71*.
For CCN(CC)S(=O)(=O)c1cccc(C(=O)N[C@H](C(=O)OCC(N)=O)C(C)C)c1 the results were ERa SRC1 inh 4, MRP-1 activ 0, MRP resist rev 2, ERa coact pot 95, Smad3 inh 0 and ERb coact inh -1.
Screening COC(=O)C1CCN(C(=O)Cc2ccc(Br)cc2)CC1 returned ERa SRC1 inh 55*[fluorescence artefact?], MRP-1 activ 0, MRP resist rev 4, ERa coact pot 50, Smad3 inh 5 and ERb coact inh 66*[fluorescence artefact?].
Screening CC(Oc1ccc(Cl)cc1Cl)C(=O)Nc1ccc2oc(-c3ccncc3)nc2c1 (stereo not given) returned ERa SRC1 inh 26, MRP-1 activ 2, MRP resist rev 0, ERa coact pot 327*, Smad3 inh 7 and ERb coact inh 41.
O=C(NCCc1ccc2c(c1)OCCO2)c1cccc(F)c1 was read as MRP-1 activ 0.
`C[C@H](CCC(=O)O)[C@H]1CC[C@@]2(C)[C@@H]3C(=O)C[C@H]4C(C)(C)[C@@H](O)CC[C@]4(C)[C@H]3C(=O)C[C@]12C` gave Smad3 inh -11.
For O=C(O)c1ccc(N/N=C/c2cccc(F)c2)cc1 the results were MRP-1 activ 1.
For O=C(CN1C(=O)C2C3C=CC(C3)C2C1=O)N1CC=C(c2ccccc2)CC1 (stereo not given) the results were ERa SRC1 inh 14, MRP-1 activ 0, MRP resist rev -2, ERa coact pot 132, Smad3 inh 3 and ERb coact inh -16.
Screening COCCNC(=O)C(c1ccc(C)o1)N(Cc1ccco1)C(=O)c1snc(C(N)=O)c1N (stereo not given) returned ERa SRC1 inh -15, MRP-1 activ -3, MRP resist rev 10, ERa coact pot 96, Smad3 inh -1 and ERb coact inh 6.
Screening CCOC(=O)c1cnc(-n2nc(C)cc2C)nc1NCc1ccccc1 returned ERa SRC1 inh 15, MRP-1 activ -2, MRP resist rev 1, ERa coact pot 102, Smad3 inh 7 and ERb coact inh 3.
`C[N+]1(CCC[N+]2(C)C[C@@H]3[C@H](C2)[C@@H]2C=C[C@H]3CC2)CCOCC1` (stereo not given in full) gave Smad3 inh 37.
Screening COc1ccc(-c2nn(C)c(=O)c3ccccc23)cc1NS(C)(=O)=O returned ERa SRC1 inh -8, MRP-1 activ -4, MRP resist rev -6, ERa coact pot 109, Smad3 inh 1 and ERb coact inh -5.
NCCNS(=O)(=O)c1ccc(N)cc1 was read as Smad3 inh 4.
For C=CCn1c(SCC(=O)Nc2sccc2C(N)=O)nc2ccc(Cl)cc2c1=O the results were ERa SRC1 inh 64*[fluorescence artefact?], MRP-1 activ 2, MRP resist rev -23, ERa coact pot 122, Smad3 inh 10 and ERb coact inh 47.
For COc1ccc(C(=O)[C@H](Br)[C@H](Br)C(=O)O)cc1 the results were Smad3 inh 26.
Screening COc1ccc(NC(=O)c2ccccc2NC(=O)COc2ccccc2)cc1 returned ERa SRC1 inh 56*[fluorescence artefact?], MRP-1 activ -2, MRP resist rev 4, ERa coact pot 211*[fluorescence artefact?], Smad3 inh 17 and ERb coact inh 38.
O=C(CSc1nnc(-c2cccs2)n1-c1ccccc1)Nc1ccccc1 was read as ERa SRC1 inh -31, MRP-1 activ -1, MRP resist rev -13, ERa coact pot 969*[fluorescence artefact?], Smad3 inh -218 and ERb coact inh 11.
Screening Cn1ccnc1-c1nc2ccccc2[nH]c1=O returned ERa SRC1 inh -21, MRP-1 activ -2, MRP resist rev 82*, ERa coact pot 106, Smad3 inh 12 and ERb coact inh -22.
Screening N=c1c(C(=O)NCc2ccco2)cc2c(=O)n3ccccc3nc2n1Cc1ccc(Cl)cc1 returned ERa SRC1 inh 80*[fluorescence artefact?], MRP-1 activ -5, MRP resist rev -9, ERa coact pot 75, Smad3 inh 11 and ERb coact inh 58*[fluorescence artefact?].
CCS(=O)(=O)N1CCC(C(=O)NCCCN2CCCCCC2)CC1 was read as ERa SRC1 inh -3, MRP-1 activ -1, MRP resist rev -7, ERa coact pot 920*[fluorescence artefact?], Smad3 inh 10 and ERb coact inh 0.
Screening Nc1nc(Nc2cccc3ccccc23)nc(C2CCCC2=O)n1 (stereo not given) returned ERa SRC1 inh 37, MRP-1 activ -4, MRP resist rev 0, ERa coact pot 261*[fluorescence artefact?], Smad3 inh -10 and ERb coact inh 36.
Screening CCc1nnc(NC(=O)c2c(C)nn(-c3ccccc3)c2Cl)s1 returned ERa SRC1 inh 7, MRP-1 activ 2, MRP resist rev 7, ERa coact pot 95, Smad3 inh -7 and ERb coact inh 12.
For O=C(O)/C(=C\c1ccncc1)c1cccc2ccccc12 the results were Smad3 inh 7.
CC1(C)CCCN(C(=O)c2coc(=O)c(Br)c2)C1 was read as ERa SRC1 inh 90*[fluorescence artefact?], MRP-1 activ -6, MRP resist rev -24, ERa coact pot 14, Smad3 inh 61* and ERb coact inh 83*.
Cc1ccc2c(c1)N(CC(=O)NC1CCCc3ccccc31)C(=O)CO2 (stereo not given) was read as ERa SRC1 inh 67*, MRP-1 activ -2, MRP resist rev 0, ERa coact pot 93, Smad3 inh -4 and ERb coact inh 17.
Screening C#CCOC(=O)[C@H](N)CC(N)=O returned Smad3 inh -3.
`COCCCn1c(=N)c(C(=O)NCc2ccc3c(c2)OCO3)cc2c(=O)n3cccc(C)c3nc21` gave ERa SRC1 inh 19, MRP resist rev -9, ERa coact pot 91, Smad3 inh -1 and ERb coact inh 24.
